The record followed here is ChEMBL document CHEMBL1201862, “PubChem BioAssay data set” (2004).

Screen size: about 400,000 compounds; about 2,100 (0.53%) were called active. About 14% were inconclusive and are not listed. No rule for the calls is given here. What follows is part of a selection rich in actives, with near analogues and random picks from the rest.

The target in the test is Ataxin-2 (Homo sapiens) (UniProt Q99700). Put plainly: qHTS for Inhibitors of ATXN expression. The test is classed as functional. (In general: qHTS replaces the single test concentration by a dilution series.)
Sequence of Ataxin-2 (Homo sapiens) (Q99700 whole entry): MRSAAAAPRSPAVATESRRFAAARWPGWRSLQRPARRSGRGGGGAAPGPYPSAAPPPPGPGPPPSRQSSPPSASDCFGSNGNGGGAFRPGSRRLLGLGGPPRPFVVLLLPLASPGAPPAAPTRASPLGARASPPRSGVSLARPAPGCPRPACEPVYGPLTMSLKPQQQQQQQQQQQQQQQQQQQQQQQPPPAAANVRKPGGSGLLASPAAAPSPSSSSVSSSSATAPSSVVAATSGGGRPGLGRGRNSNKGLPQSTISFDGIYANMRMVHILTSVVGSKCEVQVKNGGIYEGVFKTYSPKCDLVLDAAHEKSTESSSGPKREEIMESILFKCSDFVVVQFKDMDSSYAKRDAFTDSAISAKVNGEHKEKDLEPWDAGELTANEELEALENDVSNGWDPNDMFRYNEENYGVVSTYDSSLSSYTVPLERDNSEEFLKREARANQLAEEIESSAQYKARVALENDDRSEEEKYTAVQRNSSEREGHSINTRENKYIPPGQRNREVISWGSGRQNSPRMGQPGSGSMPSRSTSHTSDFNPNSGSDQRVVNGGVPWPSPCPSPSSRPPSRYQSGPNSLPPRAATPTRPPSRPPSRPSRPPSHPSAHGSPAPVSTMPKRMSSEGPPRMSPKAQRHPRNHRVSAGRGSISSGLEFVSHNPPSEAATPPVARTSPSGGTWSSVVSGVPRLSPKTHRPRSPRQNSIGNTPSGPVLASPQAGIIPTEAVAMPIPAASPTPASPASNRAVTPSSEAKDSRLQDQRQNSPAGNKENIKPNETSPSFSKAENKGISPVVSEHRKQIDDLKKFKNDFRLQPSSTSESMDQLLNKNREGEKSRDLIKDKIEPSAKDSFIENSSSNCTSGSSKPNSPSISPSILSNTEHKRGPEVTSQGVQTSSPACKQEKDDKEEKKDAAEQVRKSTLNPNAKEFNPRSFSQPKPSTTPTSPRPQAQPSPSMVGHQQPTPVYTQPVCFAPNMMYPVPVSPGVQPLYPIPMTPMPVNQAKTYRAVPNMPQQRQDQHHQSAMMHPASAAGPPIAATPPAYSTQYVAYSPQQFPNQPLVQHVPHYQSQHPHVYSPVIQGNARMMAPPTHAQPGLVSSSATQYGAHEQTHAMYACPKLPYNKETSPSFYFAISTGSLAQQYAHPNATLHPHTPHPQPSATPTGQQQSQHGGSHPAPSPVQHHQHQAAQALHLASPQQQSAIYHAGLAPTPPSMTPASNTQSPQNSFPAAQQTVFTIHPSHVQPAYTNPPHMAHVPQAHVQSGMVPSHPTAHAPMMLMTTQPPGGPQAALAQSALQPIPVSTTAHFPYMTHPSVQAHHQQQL
For `CCCN(C(=O)CCl)C1=CCCCC1`, the Potency is 5.97 µM (active).

In the case of `Cc1[nH]c2ccccc2c1C(c1ccccc1)c1cccs1` (configuration not stated), the Potency was 39.8 µM (active).

For the compound `COc1ccc2cc3cc(C(=O)Nc4ccccc4N4CCN(C)CC4)oc3nc2c1`, the Potency was 39.8 µM (active).

With `Cc1ccc(NC(=O)CCS(=O)(=O)c2ccccc2)cc1S(=O)(=O)N1CCOCC1`, the Potency entry is “inactive”.

Take `CCCCC(=O)NC(c1ccco1)c1cc(Cl)c2cccnc2c1O` (configuration not stated): the Potency entry is “inactive”.

As to `CCN(CC(=O)NCc1cccs1)S(=O)(=O)c1ccc([N+](=O)[O-])cc1`, the Potency result is “inactive”.

On to `Cc1ccc(O)c(-c2n[nH]c3c2C(c2ccccc2F)N(Cc2ccco2)C3=O)c1` (configuration not stated), for which the Potency is 39.8 µM (active).

Consider `COC(=O)C1=CN(Cc2ccccc2)C=C(C(=O)OC)C1c1cc(F)ccc1F`, for which the Potency result is “inactive”.

Turning to `CC(=O)c1sc2nsc(SCCN3CCOCC3)c2c1N`, the Potency entry is “inactive”.

As to `COC(=O)c1ccc(NS(=O)(=O)c2ccc3c(c2)n(C)c(=O)n3C)cc1`, the Potency entry was “inactive”.

With `NCCNc1ccc(C(=O)N2c3ccccc3Sc3ccccc32)cc1[N+](=O)[O-]`, the Potency is 14.1 µM (active).

Consider `COc1ccc(Cn2c(C(=O)O)c(CNCc3ccc(C)o3)c3ccc(C)cc32)cc1`, for which the Potency is 17.8 µM (active).

Take `Cc1ccc(NC(=O)/C(C#N)=C/c2cn(CC(=O)NCc3ccco3)c3ccccc23)cc1C`: the Potency entry was “inactive”.

With `CC(C)c1ccc(/C=C2\Oc3c(ccc(O)c3CN3CCN(C)CC3)C2=O)cc1`, the Potency entry was “inactive”.

As to `CCc1cc(=O)oc2cc(O[C@@H]3O[C@H](CO)[C@@H](O)[C@H](O)[C@H]3O)c(Cl)cc12`, the Potency result is “inactive”.

On to `COc1ccc(NC(=O)CSc2nnc(C)n2C2CC2)cc1S(=O)(=O)N1CCOCC1`, for which the Potency result was “inactive”.

For `CN1CCN(C(=O)CCN2C(=O)/C(=C\c3ccc(F)cc3)SC2=S)CC1`, the Potency is 39.8 µM (active).

Consider `CCC[C@@H](CN[C@@H](CNC)[C@H](C)CC)NCC1CCC(C(C)(C)C)CC1` (some centres not stated), for which the Potency was 35.5 µM (active).

In the case of `O=S(=O)(CC(CN1CCCCC1)N1CCCCC1)c1ccccc1` (configuration not stated), the Potency is 31.6 µM (active).

Regarding `CCC(=O)NCCCNc1nc2c(C)cccc2cc1C#N`, the Potency entry is “inactive”.

On to `COc1ccc(C(=O)OCC(=O)N2CCOCC2)cc1S(=O)(=O)N1CCOCC1`, for which the Potency result was “inactive”.

Turning to `CC(C)(C)c1ccc(C(O)c2nc(-c3ccccc3Cl)c[nH]2)cc1` (configuration not stated), the Potency is 39.8 µM (active).

Turning to `CC1CCCCC1NC(=O)COC(=O)c1c2c(nc3ccccc13)/C(=C/c1ccco1)CC2` (configuration not stated), the Potency entry was “inactive”.

With `COc1ccc(-c2cc3c(=O)n(CC(=O)NCc4ccc(Cl)cc4)ncn3n2)cc1`, the Potency result is “inactive”.

For `COc1ccccc1[C@@H]1C(c2ccccc2)=NN(c2ccc(Br)cc2)[C@H]1C(=O)N1CCOC1=O`, the Potency result is “inactive”.

Take `Cc1ccccc1NCC(=O)Nc1cc(S(=O)(=O)N2CCCCC2)ccc1C`: the Potency entry was “inactive”.

As to `COc1cccc(-c2c(C#N)c(O)nc3c2-c2ccc(OC)cc2CC3)c1`, the Potency result was “inactive”.

As to `O=C(CCl)Nc1cccc(-c2cnc3ccccc3n2)c1`, the Potency is 3.98 µM (active).

Regarding `COc1ccc(S(=O)(=O)NCC2CCCN(C(=O)c3cccnc3)C2)cc1` (configuration not stated), the Potency entry is “inactive”.

Consider `COc1ccc(N2C3=C(C(=O)CC(C)(C)C3)C(c3cnn(C)c3)C3=C2CC(C)(C)CC3=O)cc1`, for which the Potency entry was “inactive”.

Consider `Brc1cccc(CSc2nnc(-c3ccncc3)o2)c1`, for which the Potency entry was “inactive”.

Regarding `O=C(OCCN1C(=O)c2cccc3c(N4CCOCC4)ccc(c23)C1=O)c1ccc(Cl)cc1`, the Potency entry was “inactive”.

In the case of `CSCC(=O)Nc1cc(C)on1`, the Potency result was “inactive”.

Regarding `Cc1ccc2nc(N3CCC(C(=O)O)CC3)nc(-c3ccccc3)c2c1`, the Potency result is “inactive”.

Turning to `CN1CCN(/N=C/c2ccc(N(c3ccccc3)c3ccccc3)cc2)CC1`, the Potency is 31.6 µM (active).

As for `O=C(NCCO)Nc1ccc2nsnc2c1`, the Potency entry is “inactive”.

For `Cc1c(Cc2ccccc2)c(=O)oc2c(C)c(OCC(=O)Nc3ccc(C#N)cc3)ccc12`, the Potency result is “inactive”.

For `COc1ccc(C(=O)Nc2ccc(OCC(=O)N3CCOCC3)cc2)c(OC)c1OC`, the Potency result was “inactive”.

For the compound `Cn1c(CNc2ccccc2O)nc2ccccc21`, the Potency entry was “inactive”.

Regarding `Cn1cc(/C=C/c2cc[n+](C)cc2)c2cc(F)ccc21`, the Potency entry was “inactive”.

For the compound `CCOC(=O)c1sc(-c2ccc(Cl)cc2Cl)nc1O`, the Potency result is “inactive”.

Regarding `CCCN(CCC)S(=O)(=O)c1ccc(C(=O)OCCN2C(=O)c3cccc4c(N5CCOCC5)ccc(c34)C2=O)cc1`, the Potency entry was “inactive”.

Take `CCN(CC)C(=O)COc1ccc(/C=C(\C#N)S(=O)(=O)c2ccccc2)cc1OC`: the Potency result is “inactive”.

`O=C(c1ccco1)N1CCN(c2c(O)nc3ccc(Cl)cc3c2-c2ccccc2)CC1`: the Potency is 28.2 µM (active).

`CN(C)c1ccc(N=Nc2nc3ccccc3n2C)cc1`: the Potency result is “inactive”.

For `COc1ccccc1C1C=C(c2ccc(Cl)cc2)Nc2nc(N3C(=O)CCC3=O)nn21` (configuration not stated), the Potency result was “inactive”.

For the compound `O=C(Oc1ccc2c(-c3ccccc3)cc(=O)oc2c1)C1CCCCC1`, the Potency entry is “inactive”.

Regarding `COC(=O)Cc1c(C)c2c(O)cc(C)cc2oc1=O`, the Potency entry is “inactive”.

For the compound `C=CCNCCCCOc1cccc(Br)c1`, the Potency result was “inactive”.

On to `O=C1S/C(=C\c2ccc(O)c([N+](=O)[O-])c2)C(=O)N1c1ccccc1Cl`, for which the Potency is 33.6 µM (active).

`CC(C)(C=O)C1=CC(=O)c2ccccc2C1=O`: the Potency is 10 µM (active).

With `Cc1cc(C)n(CCC(=O)Nc2cccc(F)c2)n1`, the Potency result was “inactive”.

`N#CC1=C(N)Oc2cc(O)c(Cl)cc2C1c1cccnc1` (configuration not stated): the Potency result was “inactive”.

On to `CC1(c2ccccc2)NC(=O)N(CC(=O)NCc2cccc(Cl)c2)C1=O` (configuration not stated), for which the Potency result is “inactive”.

On to `COCCCn1c(=N)c(C(=O)NCc2cccnc2)cc2c(=O)n3cc(C)ccc3nc21`, for which the Potency entry was “inactive”.

Turning to `CCOC(=O)CNc1c(-c2ccc(Cl)cc2)nc2cnccn12`, the Potency entry was “inactive”.

With `COc1ccc(OC)c(Nc2nc(NCc3ccco3)c3ccccc3n2)c1`, the Potency is 39.8 µM (active).

Regarding `Cc1ccc(C2(c3ccc(C)cc3)CC2C(=O)Nc2ccc([N+](=O)[O-])cc2O)cc1` (configuration not stated), the Potency was 20 µM (active).

For `CCOc1ccc(C(=O)Oc2cc(C)nc(O)c2[N+](=O)[O-])cc1OCC`, the Potency result was “inactive”.

In the case of `O=C(Nc1ccc(F)cc1F)c1cc(Cl)sc1Cl`, the Potency entry is “inactive”.

Take `COc1ccncc1-c1ccc(C2=CC(=O)CC(C)(C)C2=O)cc1`: the Potency was 35.5 µM (active).

Regarding `COc1ccc(CCNC(=O)COc2ccc(S(=O)(=O)NC3CCCCC3)cc2Cl)cc1`, the Potency was 35.5 µM (active).

Turning to `CCc1cc(=O)oc2c(C)c(O)c(CN(C)C)cc12`, the Potency result is “inactive”.

For the compound `Cc1ccc(C(=O)NCCc2ccccc2)cc1N1CCCC1=O`, the Potency result is “inactive”.

As to `C=CCNC(=O)c1cc2c(=O)n3cccc(C)c3nc2s1`, the Potency result was “inactive”.

Consider `Cc1cnc(-n2ncc(C(=O)N3CCN(C(C)C)CC3)c2-c2ccco2)nc1-c1ccc(F)cc1`, for which the Potency entry was “inactive”.

In the case of `COCCNc1nc(NCCOc2ccccc2)c2sc(-c3ccccc3)cc2n1`, the Potency was 25.1 µM (active).

Take `CC(=O)c1ccc2c(c1)c(C#N)c1ccccc1[n+]2[O-]`: the Potency entry was “inactive”.

For `CC(C)[C@H](NC(=O)OC(C)(C)C)c1nnc(S(=O)(=O)Cc2c(F)cccc2Cl)o1`, the Potency was 22.4 µM (active).

As to `OCCNc1nc(-c2ccccc2)c2cc(Cl)ccc2n1`, the Potency result is “inactive”.

On to `CN(C)CCOC1(Cc2ccc(F)cc2)CCC(C(C)(C)C)CC1` (configuration not stated), for which the Potency was 21.2 µM (active).

`O=C(NCCCN1CCOCC1)c1cc2nc(-c3ccco3)cc(C(F)(F)F)n2n1`: the Potency result is “inactive”.

On to `O=C1c2ccccc2S(=O)(=O)c2cc(N3CCC(C(=O)N4CCCCC4)CC3)ccc21`, for which the Potency result is “inactive”.

Regarding `COc1ccc(C(=O)/C=C/C(=O)N(CC(=O)NC2CCCCC2)Cc2ccccc2OC)c(O)c1`, the Potency is 26.7 µM (active).

For `Cc1ccc(NC(=O)Cc2nc(-c3c[nH]c(C(=O)N4CCCC4)c3)cs2)c(C)c1`, the Potency entry was “inactive”.

Regarding `CC(=O)N1CCCc2cc(S(=O)(=O)N(C)CC(=O)Nc3ccccc3)ccc21`, the Potency result was “inactive”.

In the case of `CCCc1c(-c2ccc(O)cc2)nn(-c2ccc(O)cc2)c1-c1ccc(O)cc1`, the Potency is 25.1 µM (active).

`O=C(CCl)N(Cc1cccc([N+](=O)[O-])c1)c1cccc(Cl)c1`: the Potency is 2.67 µM (active).

With `CCCn1nc(NC(=O)COC)c2cc3cccc(C)c3nc21`, the Potency entry was “inactive”.

As to `COC(=O)c1ccc(COc2ccc(C(C)(C)C)cc2)o1`, the Potency entry was “inactive”.

For `CCc1cccc(CC)c1NC(=O)/C(C#N)=C/c1ccccc1C(F)(F)F`, the Potency is 39.8 µM (active).

On to `CCc1noc(C)c1C(=O)NNC(=O)COc1ccc(Br)cc1`, for which the Potency result was “inactive”.

As for `N#CC1=C(N)Oc2ccc3ccccc3c2C1c1cccnc1` (configuration not stated), the Potency is 12.6 µM (active).

With `Clc1cccc2c1CCN(Cc1nc(-c3cnccn3)no1)C2`, the Potency result was “inactive”.

In the case of `CC1CN(C(=O)COC(=O)c2ccc(NC(=O)CC#N)cc2)CC(C)O1` (configuration not stated), the Potency result was “inactive”.

As for `C=CCn1c(SCC(=O)c2[nH]c(C)c(C(=O)OCC)c2C)nc2scc(-c3ccc(OC)c(OC)c3)c2c1=O`, the Potency was 20 µM (active).

In the case of `COc1ccc(N2CC(C(=O)N[C@@H](C)C(=O)NCc3ccccc3OC)CC2=O)cc1` (some centres not stated), the Potency entry is “inactive”.

Turning to `COc1ccc(/C=c2\s/c(=C/C(=O)c3ccc(C)cc3)[nH]c2=O)c(OC)c1`, the Potency result is “inactive”.

On to `COc1cc(CNC2CCCC2)cc(Cl)c1OCc1ccccc1F`, for which the Potency is 28.2 µM (active).

Turning to `Cc1nc2nc(C)n(CCN3CCOCC3)c(=O)c2c(-c2cccc([N+](=O)[O-])c2)c1C(=O)CCCCCCCCCCN1CCC(c2ccccc2)(c2ccccc2)CC1`, the Potency is 13.4 µM (active).

Consider `c1cc2c(cc1C1CCCCC1)c1c3n2CCCNC3CCC1` (configuration not stated), for which the Potency was 39.8 µM (active).

In the case of `CCNc1nc(C)c(CN(C(C)=O)c2ccccc2)nc1C#N`, the Potency result was “inactive”.

In the case of `Cc1cc(NC(=O)COC(=O)c2cccc(O)c2)no1`, the Potency result is “inactive”.

For `COc1ccccc1OCCCCN1CCCCC1`, the Potency result is “inactive”.

For `CCc1ccc(-c2cc(C(F)(F)F)n3nc(C(=O)Nc4c(C)nn(Cc5ccc(F)cc5)c4C)cc3n2)s1`, the Potency entry is “inactive”.

`COc1cc(/C=N/NC(=O)CCC(=O)Nc2ccc(F)cc2)ccc1O`: the Potency entry is “inactive”.

For the compound `Fc1ccc(Br)cc1C1C=C(c2ccc(Br)cc2)Nc2ncnn21` (configuration not stated), the Potency result was “inactive”.
